# Experimental data taken from PubChem BioAssay.
# Activity calls are given as the source filed them. No rule for the calls is given here.
# System: Aerobactin synthetase IucA (Klebsiella pneumoniae, hypervirulent)
# Test: IucA enzyme inhibition, biochemical, LOPAC library, absorbance readout (AID 1346212);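 also: 100% = no compound wells and 0% = no enzyme wells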
# Conditions: IucA enzyme assay, absorbance (OD) readout; active compounds read low;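 tested at 8 µM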
row,SMILES,remaining activity
1,COc1cc(N)c(Cl)cc1C(=O)OCCN1CCCCC1,110% (inactive)
2,COc1ccc2c(c1)CC[C@@H]1[C@@H]2CC[C@]2(C)[C@@H](NCCCCCCN3C(=O)CCC3=O)CC[C@@H]12,119% (inactive)
3,C[C@@H]1O[C@@H](O[C@H]2C[C@@H](O)[C@]3(CO)[C@H]4[C@H](O)C[C@]5(C)[C@@H](C6COC(=O)C6)CC[C@]5(O)[C@@H]4CC[C@]3(O)C2)[C@H](O)[C@H](O)[C@H]1O (stereo not given in full),97.8% (inactive)
4,Oc1cc2c(cc1O)CN(C(=S)NCCc1ccc(Cl)cc1)CCC2,97.8% (inactive)
5,C[C@H](NCCc1ccc(O)cc1)[C@H](O)c1ccc(O)cc1,94.5% (inactive)
6,O=C(O)Cc1c[nH]c2ccc(O)cc12,101% (inactive)
7,C#Cc1ccc2c(c1)C(=O)N(C)Cc1c(C(=O)OCCCc3nc(C(=O)O)c4n3-c3ccc(C#C)cc3C(=O)N(C)C4)ncn1-2,97.1% (inactive)
8,O=c1[nH]ccc2c(O)cccc12,117% (inactive)
9,COc1ccc(C(=O)NCc2cccnc2)cc1C(=O)NCc1cccnc1,103% (inactive)
10,O=C[C@H](Cl)[C@@H](O)[C@H](O)[C@H](O)CO,101% (inactive)
11,CC(CCc1ccc(O)cc1)NCCc1ccc(O)c(O)c1 (stereo not given),98.4% (inactive)
12,CNCC[C@H](Oc1ccc(C(F)(F)F)cc1)c1ccccc1,93.6% (inactive)
13,N[C@H](C(=O)O)c1cc(O)cc(O)c1,108% (inactive)
14,COc1nc(C)nc(Cl)c1NC1=NCCN1,119% (inactive)
15,O=S(=O)(c1cccc2c(I)cccc12)N1CCCNCC1,107% (inactive)
16,C[C@]12CCC(=O)C=C1CC[C@@H]1[C@@H]2CC[C@@]2(C)[C@H]1CC[C@]2(O)C(=O)CO,110% (inactive)
17,N[C@@H](CCCC(=O)O)C(=O)O,110% (inactive)
18,CO[C@@]1(NC(=O)CSCC#N)C(=O)N2C(C(=O)O)=C(CSc3nnnn3C)CS[C@@H]21,118% (inactive)
19,CN1Cc2sccc2C(c2ccc(O)c(O)c2)C1 (stereo not given),120% (inactive)
20,Cc1cc(O)c2c(c1)C(=O)c1cc(O)cc(O)c1C2=O,76.7% (inactive)

row,SMILES,remaining activity
1,c1ccc2c(c1)CC(N1CCN(c3cccc4c3OCCO4)CC1)C2,108% (inactive)
2,NC1=NCC2c3ccccc3Cc3ccccc3N12 (stereo not given),91.6% (inactive)
3,CCCCCCCCCCCCCCCCCCNC(=O)OCC(COP(=O)([O-])OCC[n+]1ccsc1)OC (stereo not given),126% (inactive)
4,CCC(NC(C)C)C(O)c1ccc(O)c(O)c1 (stereo not given),102% (inactive)
5,Nc1c(S(=O)(=O)O)cc(Nc2ccc(Nc3nc(Cl)nc(Nc4cccc(S(=O)(=O)O)c4)n3)c(S(=O)(=O)O)c2)c2c1C(=O)c1ccccc1C2=O,100% (inactive)
6,CCCn1c(=O)c2c(ncn2C)n(CCC)c1=O,110% (inactive)
7,CC(C)C[C@H]1C(=O)N2CCC[C@H]2[C@]2(O)O[C@](NC(=O)[C@@H]3C=C4c5cccc6[nH]c(Br)c(c56)C[C@H]4N(C)C3)(C(C)C)C(=O)N12,108% (inactive)
8,O=C(O)c1cc(=O)cc(C(=O)O)[nH]1,122% (inactive)
9,C[C@H](NC(=O)/C(C#N)=C/c1ccc(O)c(O)c1)c1ccccc1,95.7% (inactive)
10,Cc1ccc(S(=O)(=O)N[C@@H](Cc2ccccc2)C(=O)CCl)cc1,107% (inactive)
11,Cc1nc(N=Nc2cc([N+](=O)[O-])ccc2Cl)c(COP(=O)(O)O)c(C=O)c1O,117% (inactive)
12,COC(=O)C1=C(C)NC(C)=C(C(=O)OC(C)(C)CN(C)CCC(c2ccccc2)c2ccccc2)C1c1cccc([N+](=O)[O-])c1 (stereo not given),109% (inactive)
13,O=C(O)/C(=C/c1c(C(=O)O)[nH]c2cc(Cl)cc(Cl)c12)c1ccccc1,117% (inactive)
14,O=c1onc2cnc3ccccc3n12,112% (inactive)
15,CC(=O)SCC[N+](C)(C)C,117% (inactive)
16,O=C1CCC(c2ccc(-n3ccnc3)cc2)=NN1,111% (inactive)
17,Nc1nc(Cl)nc2c1ncn2[C@@H]1O[C@H](COP(=O)(O)OP(=O)(O)OP(=O)(O)O)[C@H](O)C1O (stereo not given in full),104% (inactive)
18,O=C(c1ccc(Cl)cc1)N1CCN(c2ccc([N+](=O)[O-])c3ncccc23)CC1,120% (inactive)
19,Nc1ncnc2c1c(-c1ccc(Oc3ccccc3)cc1)cn2C1CCCC1,122% (inactive)
20,COc1cc2c(cc1O)CC[C@@H]1[C@@H]2CC[C@]2(C)[C@@H](O)CC[C@@H]12,116% (inactive)
